# PMC7862700, “An all-to-all approach to the identification of sequence-specific readers for epigenetic DNA modifications on cytosine”
# What was measured:
# Assay in all cases: DAPPL (digital affinity profiling via proximity ligation, sequencing); 10 mM Tris-HCl pH 7.5, 50 mM NaCl, 1 mM DTT, 4% glycerol, room temperature, 30 min; GST-TFs on glutathione beads, 16-mer random dsDNA library, 0.1% formaldehyde crosslink after washing; high values mean tight binding
# Conditions in all cases: protein: recombinant; tags: N-terminal GST; dsDNA, one strand shown
# ELK1 = target: T1, ELK1 (Homo sapiens, UniProt P19419 1-428)
# T1 sequence: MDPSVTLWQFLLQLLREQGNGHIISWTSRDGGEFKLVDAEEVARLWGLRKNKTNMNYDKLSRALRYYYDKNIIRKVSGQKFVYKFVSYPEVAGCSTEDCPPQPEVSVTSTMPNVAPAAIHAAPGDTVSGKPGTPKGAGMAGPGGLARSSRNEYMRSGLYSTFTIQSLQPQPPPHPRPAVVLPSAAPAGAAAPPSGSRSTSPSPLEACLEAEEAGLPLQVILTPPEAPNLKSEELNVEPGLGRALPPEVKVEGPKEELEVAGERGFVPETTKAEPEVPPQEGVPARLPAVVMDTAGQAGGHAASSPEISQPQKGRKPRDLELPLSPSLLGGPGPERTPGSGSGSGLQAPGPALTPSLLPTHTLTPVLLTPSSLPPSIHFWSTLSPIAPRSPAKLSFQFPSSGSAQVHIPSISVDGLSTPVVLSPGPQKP
# Procedure, shortened: (§1)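 Beads coated with glutathione captured GST-fused human transcription factors that had been expressed in yeast, and the factors were then given DNA barcodes and pooled with a tag-only sample. The pools were incubated with 200 nmole of a random double-stranded 16-mer DNA library in Tris/NaCl/DTT/glycerol buffer for 30 min at room temperature, washed, crosslinked with 0.1% formaldehyde and proximity-ligated with BsaI/T4 ligase at 37 °C for 1 h. PCR amplification and Illumina NextSeq500 sequencing came last. Binding signal is each hexamer's read frequency for a factor divided by its frequency for the tag-only sample.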
# GABPA = target: T2, GABPA (Homo sapiens, UniProt Q06546 1-454)
# T2 sequence: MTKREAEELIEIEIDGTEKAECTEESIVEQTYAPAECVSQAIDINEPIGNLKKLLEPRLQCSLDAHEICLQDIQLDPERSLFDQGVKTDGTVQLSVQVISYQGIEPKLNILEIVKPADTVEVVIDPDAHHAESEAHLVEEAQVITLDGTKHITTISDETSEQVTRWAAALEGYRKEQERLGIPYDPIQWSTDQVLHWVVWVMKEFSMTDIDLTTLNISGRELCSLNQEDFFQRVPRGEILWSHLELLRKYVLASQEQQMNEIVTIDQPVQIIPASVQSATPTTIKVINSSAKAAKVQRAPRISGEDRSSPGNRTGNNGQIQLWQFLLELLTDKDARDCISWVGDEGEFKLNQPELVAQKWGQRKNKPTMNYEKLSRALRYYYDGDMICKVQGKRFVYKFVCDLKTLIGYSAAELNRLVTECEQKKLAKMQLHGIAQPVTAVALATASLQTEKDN
# Procedure, shortened: as §1
# ERG = target: T3, ERG (Homo sapiens, UniProt P11308 1-479)
# T3 sequence: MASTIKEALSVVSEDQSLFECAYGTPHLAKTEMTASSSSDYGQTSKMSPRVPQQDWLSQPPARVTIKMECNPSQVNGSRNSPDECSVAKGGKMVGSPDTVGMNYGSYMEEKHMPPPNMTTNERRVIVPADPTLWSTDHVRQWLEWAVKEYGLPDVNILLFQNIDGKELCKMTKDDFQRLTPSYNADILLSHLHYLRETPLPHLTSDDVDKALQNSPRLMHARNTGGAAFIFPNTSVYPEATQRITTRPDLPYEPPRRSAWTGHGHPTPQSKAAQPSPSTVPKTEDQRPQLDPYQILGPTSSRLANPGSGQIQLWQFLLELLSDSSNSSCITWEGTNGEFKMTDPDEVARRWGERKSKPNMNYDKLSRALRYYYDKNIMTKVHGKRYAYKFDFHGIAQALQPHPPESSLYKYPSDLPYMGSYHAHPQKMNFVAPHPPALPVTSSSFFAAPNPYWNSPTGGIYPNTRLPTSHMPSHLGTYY
# Procedure, shortened: as §1
# ELF1 = ELF1 (Homo sapiens, UniProt P32519 1-619)
# Sequence of ELF1 (P32519 whole entry): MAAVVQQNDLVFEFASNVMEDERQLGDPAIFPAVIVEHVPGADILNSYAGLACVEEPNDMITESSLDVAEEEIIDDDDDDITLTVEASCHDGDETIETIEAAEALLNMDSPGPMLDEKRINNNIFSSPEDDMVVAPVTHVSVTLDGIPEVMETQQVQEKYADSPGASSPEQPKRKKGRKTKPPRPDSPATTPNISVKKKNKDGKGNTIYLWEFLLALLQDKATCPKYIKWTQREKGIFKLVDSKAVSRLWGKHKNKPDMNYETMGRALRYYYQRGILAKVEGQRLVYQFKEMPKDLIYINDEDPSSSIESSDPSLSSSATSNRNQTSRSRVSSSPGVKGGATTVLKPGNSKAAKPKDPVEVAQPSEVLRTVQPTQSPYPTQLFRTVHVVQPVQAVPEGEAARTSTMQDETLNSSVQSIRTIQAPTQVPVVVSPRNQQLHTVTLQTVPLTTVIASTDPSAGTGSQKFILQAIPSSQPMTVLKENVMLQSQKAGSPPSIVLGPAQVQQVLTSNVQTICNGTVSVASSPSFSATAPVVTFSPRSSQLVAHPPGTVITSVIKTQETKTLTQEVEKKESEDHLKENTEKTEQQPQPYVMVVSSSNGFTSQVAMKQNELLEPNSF
# Procedure, shortened: as §1
# ELK3 = target: T4, ELK3 (Homo sapiens, UniProt P41970 1-407)
# T4 sequence: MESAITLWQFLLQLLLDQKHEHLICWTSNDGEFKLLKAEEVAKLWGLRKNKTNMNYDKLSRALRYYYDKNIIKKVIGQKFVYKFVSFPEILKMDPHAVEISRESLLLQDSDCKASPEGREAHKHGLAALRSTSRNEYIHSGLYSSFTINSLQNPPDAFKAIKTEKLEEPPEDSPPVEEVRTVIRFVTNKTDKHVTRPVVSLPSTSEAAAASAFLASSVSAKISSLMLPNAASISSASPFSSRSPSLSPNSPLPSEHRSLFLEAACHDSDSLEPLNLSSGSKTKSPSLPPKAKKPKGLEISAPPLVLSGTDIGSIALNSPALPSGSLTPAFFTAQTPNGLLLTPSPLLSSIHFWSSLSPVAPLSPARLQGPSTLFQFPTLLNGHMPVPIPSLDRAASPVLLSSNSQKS
# Procedure, shortened: as §1
# SPIC = target: T5, SPIC (Homo sapiens, UniProt Q8N5J4 1-248)
# T5 sequence: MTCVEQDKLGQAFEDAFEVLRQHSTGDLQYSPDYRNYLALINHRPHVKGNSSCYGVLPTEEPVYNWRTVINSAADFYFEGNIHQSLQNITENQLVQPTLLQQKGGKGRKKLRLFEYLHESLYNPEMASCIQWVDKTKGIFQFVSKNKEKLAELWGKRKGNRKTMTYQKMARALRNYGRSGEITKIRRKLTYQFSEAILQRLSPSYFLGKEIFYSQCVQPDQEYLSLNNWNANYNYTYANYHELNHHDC
# Procedure, shortened: as §1
# ELF4 = ELF4 (Homo sapiens, UniProt Q99607 1-663)
# Sequence of ELF4 (Q99607 whole entry): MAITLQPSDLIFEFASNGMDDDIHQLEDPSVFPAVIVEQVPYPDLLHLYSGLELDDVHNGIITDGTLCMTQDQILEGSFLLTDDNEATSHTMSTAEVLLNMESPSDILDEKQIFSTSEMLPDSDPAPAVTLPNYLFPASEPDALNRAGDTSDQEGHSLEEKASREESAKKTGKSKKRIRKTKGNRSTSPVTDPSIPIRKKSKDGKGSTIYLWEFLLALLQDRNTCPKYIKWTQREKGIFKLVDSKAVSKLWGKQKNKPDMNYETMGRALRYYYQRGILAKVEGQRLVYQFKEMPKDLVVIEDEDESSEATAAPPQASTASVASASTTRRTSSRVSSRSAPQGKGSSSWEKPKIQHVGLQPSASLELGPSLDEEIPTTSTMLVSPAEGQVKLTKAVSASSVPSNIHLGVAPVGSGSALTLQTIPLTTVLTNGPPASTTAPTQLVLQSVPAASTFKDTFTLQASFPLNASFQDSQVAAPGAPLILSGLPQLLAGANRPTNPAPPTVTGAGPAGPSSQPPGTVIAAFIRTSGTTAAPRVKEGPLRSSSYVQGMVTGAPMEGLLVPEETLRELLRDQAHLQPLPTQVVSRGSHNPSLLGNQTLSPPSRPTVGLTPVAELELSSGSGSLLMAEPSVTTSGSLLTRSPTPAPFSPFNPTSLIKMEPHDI
# Procedure, shortened: as §1
# ELF3 = target: T6, ELF3 (Homo sapiens, UniProt P78545 1-371)
# T6 sequence: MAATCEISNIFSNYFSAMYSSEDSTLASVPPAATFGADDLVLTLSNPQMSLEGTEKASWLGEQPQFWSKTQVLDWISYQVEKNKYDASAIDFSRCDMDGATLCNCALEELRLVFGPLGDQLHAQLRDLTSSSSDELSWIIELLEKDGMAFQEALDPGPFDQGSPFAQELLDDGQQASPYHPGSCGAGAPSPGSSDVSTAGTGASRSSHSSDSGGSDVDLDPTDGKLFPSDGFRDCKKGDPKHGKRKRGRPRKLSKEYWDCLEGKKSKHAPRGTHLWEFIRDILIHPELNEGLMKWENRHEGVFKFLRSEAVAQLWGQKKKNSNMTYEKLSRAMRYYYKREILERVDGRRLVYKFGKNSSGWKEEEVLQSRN
# Procedure, shortened: as §1
# ERF = target: T7, ERF (Homo sapiens, UniProt P50548 1-548)
# T7 sequence: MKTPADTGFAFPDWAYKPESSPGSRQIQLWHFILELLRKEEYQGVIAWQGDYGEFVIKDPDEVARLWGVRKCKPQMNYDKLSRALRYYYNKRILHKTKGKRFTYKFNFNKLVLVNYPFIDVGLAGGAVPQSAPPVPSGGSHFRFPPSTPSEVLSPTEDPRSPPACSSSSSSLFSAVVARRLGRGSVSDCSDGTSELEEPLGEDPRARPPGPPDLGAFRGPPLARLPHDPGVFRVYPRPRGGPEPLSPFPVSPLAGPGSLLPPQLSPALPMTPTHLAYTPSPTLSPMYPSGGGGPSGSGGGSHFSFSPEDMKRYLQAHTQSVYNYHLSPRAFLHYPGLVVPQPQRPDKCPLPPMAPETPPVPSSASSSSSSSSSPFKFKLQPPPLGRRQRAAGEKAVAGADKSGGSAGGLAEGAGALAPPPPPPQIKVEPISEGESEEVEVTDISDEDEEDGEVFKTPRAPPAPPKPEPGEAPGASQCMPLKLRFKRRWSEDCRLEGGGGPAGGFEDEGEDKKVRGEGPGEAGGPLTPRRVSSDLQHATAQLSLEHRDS
# Procedure, shortened: as §1
# ETV3L = target: T8, ETV3L (Homo sapiens, UniProt Q6ZN32 1-361)
# T8 sequence: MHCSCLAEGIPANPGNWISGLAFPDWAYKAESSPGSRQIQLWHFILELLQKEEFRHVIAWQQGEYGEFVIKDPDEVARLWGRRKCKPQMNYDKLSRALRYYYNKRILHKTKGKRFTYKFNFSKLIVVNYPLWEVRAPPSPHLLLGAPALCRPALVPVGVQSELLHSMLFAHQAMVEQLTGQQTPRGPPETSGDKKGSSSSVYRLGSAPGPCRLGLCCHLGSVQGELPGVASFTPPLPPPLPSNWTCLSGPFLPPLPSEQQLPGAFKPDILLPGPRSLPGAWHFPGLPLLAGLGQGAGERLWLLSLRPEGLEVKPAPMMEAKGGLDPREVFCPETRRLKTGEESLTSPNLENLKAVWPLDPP
# Procedure, shortened: as §1
# ETS2 = target: T9, ETS2 (Homo sapiens, UniProt P15036 1-469)
# T9 sequence: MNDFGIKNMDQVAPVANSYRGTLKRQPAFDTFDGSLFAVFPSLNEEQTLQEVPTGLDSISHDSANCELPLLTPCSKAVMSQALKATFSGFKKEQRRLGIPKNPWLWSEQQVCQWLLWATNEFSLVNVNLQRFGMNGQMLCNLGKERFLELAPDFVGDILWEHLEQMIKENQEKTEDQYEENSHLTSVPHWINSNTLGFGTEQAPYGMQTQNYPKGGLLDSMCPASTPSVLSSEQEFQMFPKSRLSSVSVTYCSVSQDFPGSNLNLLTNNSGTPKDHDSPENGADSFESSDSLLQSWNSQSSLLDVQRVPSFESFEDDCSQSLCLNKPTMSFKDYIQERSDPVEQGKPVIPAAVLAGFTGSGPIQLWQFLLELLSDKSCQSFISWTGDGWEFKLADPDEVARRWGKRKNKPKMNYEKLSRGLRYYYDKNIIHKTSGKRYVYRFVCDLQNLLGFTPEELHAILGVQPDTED
# Procedure, shortened: as §1
# SPDEF = target: T10, SPDEF (Homo sapiens, UniProt O95238 1-335)
# T10 sequence: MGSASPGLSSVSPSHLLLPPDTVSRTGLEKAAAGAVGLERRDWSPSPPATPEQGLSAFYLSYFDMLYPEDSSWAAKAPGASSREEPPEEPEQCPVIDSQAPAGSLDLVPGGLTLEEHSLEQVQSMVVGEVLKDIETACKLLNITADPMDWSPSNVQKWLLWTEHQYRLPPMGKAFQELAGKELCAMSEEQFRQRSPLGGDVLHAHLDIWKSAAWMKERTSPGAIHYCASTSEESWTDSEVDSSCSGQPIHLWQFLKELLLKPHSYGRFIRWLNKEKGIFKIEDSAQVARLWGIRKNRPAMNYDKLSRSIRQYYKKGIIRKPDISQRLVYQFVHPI
# Procedure, shortened: as §1
# ETV7 = target: T11, ETV7 (Homo sapiens, UniProt Q9Y603 1-341)
# T11 sequence: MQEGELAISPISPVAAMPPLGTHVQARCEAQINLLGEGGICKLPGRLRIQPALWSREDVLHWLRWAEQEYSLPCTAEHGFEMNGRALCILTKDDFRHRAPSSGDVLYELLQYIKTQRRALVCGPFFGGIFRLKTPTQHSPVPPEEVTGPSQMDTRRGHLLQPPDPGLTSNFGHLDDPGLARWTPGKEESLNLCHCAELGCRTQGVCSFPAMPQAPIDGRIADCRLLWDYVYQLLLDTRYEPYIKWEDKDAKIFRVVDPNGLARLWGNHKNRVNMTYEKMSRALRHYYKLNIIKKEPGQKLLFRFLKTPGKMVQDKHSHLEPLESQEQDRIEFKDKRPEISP
# Procedure, shortened: as §1
# ETV3 = target: T12, ETV3 (Homo sapiens, UniProt P41162-2 1-143)
# T12 sequence: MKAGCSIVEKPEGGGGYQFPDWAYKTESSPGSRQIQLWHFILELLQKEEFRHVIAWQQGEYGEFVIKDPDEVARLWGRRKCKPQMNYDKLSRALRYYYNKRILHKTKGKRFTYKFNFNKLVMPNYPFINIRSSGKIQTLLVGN
# Procedure, shortened: as §1
# ETV6 = ETV6 (Homo sapiens, UniProt P41212 1-452)
# Sequence of ETV6 (P41212 whole entry): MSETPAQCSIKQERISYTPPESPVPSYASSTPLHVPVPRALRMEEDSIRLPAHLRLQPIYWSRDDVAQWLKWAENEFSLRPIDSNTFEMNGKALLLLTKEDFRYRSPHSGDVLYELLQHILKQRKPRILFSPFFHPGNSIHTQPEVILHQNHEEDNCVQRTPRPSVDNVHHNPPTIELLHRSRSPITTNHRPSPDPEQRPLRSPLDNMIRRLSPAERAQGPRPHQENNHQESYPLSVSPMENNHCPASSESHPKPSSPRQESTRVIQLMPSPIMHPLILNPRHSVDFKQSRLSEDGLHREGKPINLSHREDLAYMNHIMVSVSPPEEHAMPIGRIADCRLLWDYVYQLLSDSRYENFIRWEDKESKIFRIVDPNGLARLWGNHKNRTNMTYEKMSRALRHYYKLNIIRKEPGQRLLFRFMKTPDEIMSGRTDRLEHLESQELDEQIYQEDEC
# Procedure, shortened: as §1
sequence,measurement,setting,value
CTAGAA,binding signal,ELK1,"1 fold enrichment (6-mer frequency, TF over GST control)"
same,binding signal,GABPA,"1.05 fold enrichment (6-mer frequency, TF over GST control)"
same,binding signal,ERG,"1.05 fold enrichment (6-mer frequency, TF over GST control)"
same,binding signal,ELF1,"1.04 fold enrichment (6-mer frequency, TF over GST control)"
same,binding signal,ELK3,"1.09 fold enrichment (6-mer frequency, TF over GST control)"
same,binding signal,SPIC,"1.03 fold enrichment (6-mer frequency, TF over GST control)"
same,binding signal,ELF4,"1.05 fold enrichment (6-mer frequency, TF over GST control)"
same,binding signal,ELF3,"1.03 fold enrichment (6-mer frequency, TF over GST control)"
same,binding signal,ERF,"1.28 fold enrichment (6-mer frequency, TF over GST control)"
same,binding signal,ETV3L,"1.03 fold enrichment (6-mer frequency, TF over GST control)"
same,binding signal,ETS2,"1.02 fold enrichment (6-mer frequency, TF over GST control)"
same,binding signal,SPDEF,"1.01 fold enrichment (6-mer frequency, TF over GST control)"
same,binding signal,ETV7,"1.02 fold enrichment (6-mer frequency, TF over GST control)"
same,binding signal,ETV3,"1.01 fold enrichment (6-mer frequency, TF over GST control)"
same,binding signal,ETV6,"1.04 fold enrichment (6-mer frequency, TF over GST control)"
